# Source: PubChem BioAssay AID686979 (National Center for Advancing Translational Sciences (NCATS), 2013)
# Out of some 420,000 compounds screened, about 50,000 (12%) were called active. Another 26% or so got no clear call; they are omitted. The list comes from a sample in which actives are over-represented; it also holds similar structures and randomly drawn compounds. A number with no mark means an inactive call. Calls follow the shape of the dose curve; as a rule, active = well fitted inhibition curve with a large enough effect; inconclusive = small, poorly fitted or top-dose-only effect; inactive = flat fitted curve, though single readings scatter.
# Assay: qHTS for Inhibitors of human tyrosyl-DNA phosphodiesterase 1 (TDP1): qHTS in cells in presence of CPT; also: nearly all actives have a fitted effect of over 55% in size
# Settings: chicken DT40 Tdp1-/-;hTDP1 cells + 20 nM CPT, ATP luminescence, 48 h; series mostly up to 46.2 µM; activity change, negative = growth inhibition: at the top concentration
# Method in brief: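 Chicken DT40 Tdp1-/- cells complemented with human TDP1, 400 cells/well, exposed to compounds plus 20 nM camptothecin for at least 48 h at 37 C; viability read as ATP content by CellTiter-Glo luminescence.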
# % is scaled to controls: 0 for no effect and ±100 for the full control effect; potency is read from the fitted curve at half-maximal effect.
SMILES,"activity change, negative = growth inhibition [%]",Potency
COc1ccc(S(=O)(=O)N2CCCCCC2)cc1NC(=O)Cc1ccc(OC)c(OC)c1,6.32,
COCCn1c(SCc2nc3cc(OC)c(OC)cc3c(=O)[nH]2)nnc1-c1ccncc1,-23.8,
CCCCOP(=O)(c1ccc(N(C)C)cc1)C(O)c1cc(OC)ccc1OC (stereo unspecified),-8.33,
C/C=C/c1ccc(OCC(=O)OCC(=O)Nc2c(C)nn(-c3ccccc3)c2C)c(OC)c1,-0.721,
CCOC(=O)c1ccc(NC(=O)CSc2nc3c([nH]c4ccccc43)c(=O)n2C)cc1,,8.2 µM (active)
COc1cc(OC)c(C(=O)NNC(=O)c2ccc(NS(=O)(=O)c3cccs3)cc2)cc1OC,-4,
COc1cccc(/C=C(/CC(=O)Nc2ccc(N3CCOCC3)cc2)c2nc3ccccc3s2)c1,-5.64,
COc1ccc(C(=O)NC(C)Cn2nc(C)cc2C)cc1OC1CCN(C(C)=O)CC1 (stereo unspecified),-1.86,
CCN1N=C(c2ccccc2)CCC1=O,0.136,
Cc1nccn1CCC1CCCCN1C(=O)CCc1nnc(-c2ccsc2)o1 (stereo unspecified),-0.241,
COCCCNC(=S)N(Cc1ccccc1)Cc1ccc(F)cc1,-7.85,
COc1cc2nc(NCC(C)c3ccccc3)n3nc(-c4ccccc4)nc3c2cc1OC (stereo unspecified),,16.4 µM (active)
O=C(Cc1ccc(NC(=O)C2CCCN(C(=O)CCc3ccccc3)C2)cc1)Nc1ccc(C(=O)N2CCOCC2)cc1 (stereo unspecified),,23.1 µM (active)
Cc1ccc(-c2nnc(CN3CCN(C)CC3)o2)cc1,-20.5,
COc1ccc(S(=O)(=O)NCc2ccc(C(=O)N(C)Cc3ccco3)cc2)cc1,-26.5,
COc1ccc(C(C)NC(=S)NC2CCCCC2)cc1OC (stereo unspecified),-15.6,
CCOc1ccc(C(CC(=O)O)NC(=O)Cc2ccccc2)cc1OC (stereo unspecified),9.07,
O=C(Nc1ccc(Br)cc1)c1cccc(NC(=O)C2C3CC4OC(=O)C2C4C3)c1 (stereo unspecified),-28.6,
CC(C)OC(=O)CN1C(=O)C(=O)c2ccccc21,,13 µM (active)
C=CCNC(=O)c1cc(-c2ccccc2O)on1,-22.6,
CC(=O)Nc1c2c(nn1-c1ccc(C)cc1C)CS(=O)C2 (stereo unspecified),7.09,
COc1ccc(N2CCN(CCNC(=O)Nc3cc(Cl)ccc3Cl)CC2)cc1,-7.44,
COc1cc(Nc2nc3ccc(Cl)cc3n3cnnc23)cc(OC)c1OC,,20.6 µM (active)
CNC(=O)C[C@H]1C(=O)N(Cc2ccccc2)C[C@@H]1CSC,-20.4,
Cc1ccc(S(=O)(=O)N(C)C)cc1NC(=O)COC(=O)/C=C/c1cccs1,-18.7,
O=C(Nc1n[nH]c(C(F)(F)F)n1)c1cccs1,-21.7,

SMILES,"activity change, negative = growth inhibition [%]",Potency
O=S1(=O)C[C@@H](N2CCN(CCO)CC2)[C@H](COCc2ccccc2)N1,-4.37,
CC(C)CC(=O)NC(=S)Nc1ccc(F)cc1F,-3.59,
Cc1nc(N2CCN(c3ccccn3)CC2)c2c(C)c(C(=O)Nc3ccc(F)c(Cl)c3)sc2n1,,16.4 µM (active)
CN1CCN(c2ccc(S(=O)(=O)N3CCOCC3)cc2NC(=O)CCc2ccccc2)CC1,0.451,
CCCCOc1ccc(N(CC(=O)NC(C)C)C(=O)CCC(=O)Nc2ccccn2)cc1,10.3,
O=C(NCCCN1CCOCC1)c1cn(-c2ccccc2)nc1-c1ccc(F)cc1,-15.7,
O=C(O)c1ccccc1OCc1ccccc1Cl,-16.6,
Cc1nnc(SCC(=O)NC(=O)NC2CCCC2)n1N,-4.7,
CCCCN(CC)C(=O)c1c[nH]c2ccc(S(=O)(=O)Nc3cccc(OC)c3)cc2c1=O,-16,
COc1cccc(CC(=O)Nc2ccc(-c3csc(C)n3)cc2)c1,-20.8,
Cc1ccc(NC(=O)Nc2cccnc2)cc1,4.49,
Cc1cc(C)nc(NS(=O)(=O)c2ccc(N3C(=O)C4CCCCC4C3=O)cc2)n1 (stereo unspecified),3.01,
COc1cccc(CNC(=O)CN2C(=O)CCc3cc(S(=O)(=O)N4CCOCC4)ccc32)c1,-11.3,
CN(C)CCNC(=O)c1ccc(Cl)c2cc3ccccc3nc12,,0.164 µM (active)
O=C(c1ccc2c(c1)N(Cc1ccccc1F)C(=O)c1ccccc1S2(=O)=O)N1CCOCC1,-19,
COc1cccc(/C=N/NC(=O)c2[nH]nc3c2CCc2ccccc2-3)c1O,,2.31 µM (active)
Cc1ccnc(NC(=O)CNC(=O)c2ccccc2)c1,46.1,
COc1ccc(-c2cn3nc(N4CCC(C(=O)Nc5cccc(C)c5C)CC4)sc3n2)cc1,,20.6 µM (active)
Cc1ccc(SCC(=O)NNC(=O)c2ccc(S(C)(=O)=O)cc2)cc1,4.79,
CC[C@H](C)C(=O)N[C@H]1CCCN1C(=O)/C=C/c1ccccc1,8.02,
O=C(CN1CCN(CC(=O)Nc2ccc3c(c2)OCO3)CC1)Nc1ccc(F)cc1,-6.39,
C/C(=N\NC(=O)c1cccnc1)c1ccc(-n2ccnc2)cc1,6.18,
COc1ccccc1NC(=O)CN1C(=O)c2ccccc2Sc2ccc(C(=O)N3CCCC3)cc21,8.88,
CCN(Cc1ccncc1)C(=O)CCc1ccccc1,-6.1,
CCCCn1c(N)c(N(CCC(C)C)C(=O)CC2OC(=O)c3ccccc32)c(=O)[nH]c1=O (stereo unspecified),-12.2,
